# Source: the supplement of paper PMC8728848
# Shown is part of a subset that was picked to be rich in the strongest signals.
# B1: CLECb-Precomplexed (Mus musculus), P43025 (protein)
# chain: MAKNGLVLCILVVSLLLDQTDGYPSRMKARKHSKRRVKAKDDDLKSQVEKLWREVNALKEMQALQTVCLRGTKVHKKCYLASEGLKHYHEANEDCISKGGTLVVPRNSDEINALRDYGKRSLPGVNDFWLGINDMVTEGKFLDVHGFAVSFLNWDRAQPSGGKRENCVLFSQSAQGKWSDEACRSSKRYICEFIIPTRTRPLEQKLISEEDLAANDILDYKDDDDKV
# What was measured:
# Experiment in all cases: glycan array binding signal (z-score within array); higher = stronger binding
# Settings in all cases: glycan notation: IUPAC condensed, linker removed
# [1] = molecular target: Fuc(a1-2)Gal(b1-3)GlcNAc6S
# How it was run: (§1)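 The binding signal is a Z-score computed within each array and averaged over linkers. Arrays of the same protein sequence at different concentrations or buffers were also averaged together. Data originate from 3228 arrays in the Consortium for Functional Glycomics database, kept only where the protein sequence was available.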
# [2] = molecular target: Fuc(a1-2)Gal(b1-4)GlcNAc(b1-2)Man(a1-3)[Fuc(a1-2)Gal(b1-4)GlcNAc(b1-2)Man(a1-6)]Man(b1-4)GlcNAc(b1-4)GlcNAc
# How it was run: as §1
# [3] = molecular target: Fuc(a1-2)Gal6S(b1-3)GlcNAc
# How it was run: as §1
# [4] = molecular target: Fuc(a1-2)[GalNAc(a1-3)]Gal(b1-4)Glc
# How it was run: as §1
# [5] = molecular target: Fuc(a1-2)[GalNAc(a1-3)]Gal(b1-4)GlcNAc(b1-2)Man(a1-3)[Fuc(a1-2)[GalNAc(a1-3)]Gal(b1-4)GlcNAc(b1-2)Man(a1-6)]Man(b1-4)GlcNAc(b1-4)GlcNAc
# How it was run: as §1
# [6] = molecular target: Fuc(a1-2)[GalNAc(b1-3)]Gal
# How it was run: as §1
# [7] = molecular target: Fuc(a1-3)[Gal(b1-4)]GlcNAc
# How it was run: as §1
# [8] = molecular target: Fuc(a1-3)[Gal(b1-4)]GlcNAc(b1-6)[Gal(b1-3)GlcNAc(b1-3)]Gal(b1-4)Glc
# How it was run: as §1
# [9] = molecular target: Fuc(a1-3)[Gal3S(b1-4)]GlcNAc6S
# How it was run: as §1
# [10] = molecular target: Gal(a1-3)Gal(b1-3)GlcNAc(b1-3)GalNAc
# How it was run: as §1
# [11] = molecular target: Gal(a1-3)Gal(b1-3)[Fuc(a1-4)]GlcNAc(b1-2)Man(a1-3)[Gal(a1-3)Gal(b1-3)[Fuc(a1-4)]GlcNAc(b1-2)Man(a1-6)]Man(b1-4)GlcNAc(b1-4)GlcNAc
# How it was run: as §1
# Gal(a1-3)GalNAc = molecular target: Gal(a1-3)GalNAc
# How it was run: as §1
# [12] = molecular target: Gal(b1-3)GlcNAc(b1-3)Gal(b1-3)GlcNAc
# How it was run: as §1
# [13] = molecular target: Gal(b1-3)GlcNAc(b1-3)Gal(b1-4)GlcNAc(b1-2)Man(a1-3)[Gal(b1-3)GlcNAc(b1-3)Gal(b1-4)GlcNAc(b1-2)Man(a1-6)]Man(b1-4)GlcNAc(b1-4)GlcNAc
# How it was run: as §1
# [14] = molecular target: Gal(b1-3)GlcNAc(b1-6)[Gal(b1-3)]GalNAc
# How it was run: as §1
# [15] = molecular target: Gal(b1-3)[Fuc(a1-4)]GlcNAc(b1-2)Man
# How it was run: as §1
# [16] = molecular target: Gal(b1-3)[Fuc(a1-4)]GlcNAc(b1-2)Man(a1-3)[Gal(b1-3)[Fuc(a1-4)]GlcNAc(b1-2)Man(a1-6)]Man(b1-4)GlcNAc(b1-4)[Fuc(a1-6)]GlcNAc
# How it was run: as §1
# [17] = molecular target: Gal(b1-3)[Fuc(a1-4)]GlcNAc(b1-3)Gal(b1-3)[Fuc(a1-4)]GlcNAc
# How it was run: as §1
# [18] = molecular target: Gal(b1-4)GlcNAc(b1-2)Man(a1-3)[GlcNAc(b1-2)Man(a1-6)]Man(b1-4)GlcNAc(b1-4)GlcNAc
# How it was run: as §1
# [19] = molecular target: Gal(b1-4)GlcNAc(b1-2)[Gal(b1-4)GlcNAc(b1-6)]Man(a1-6)[Gal(b1-4)GlcNAc(b1-2)Man(a1-3)]Man(b1-4)GlcNAc(b1-4)GlcNAc
# How it was run: as §1
# [20] = molecular target: Gal(b1-4)GlcNAc(b1-3)Gal(b1-4)Glc
# How it was run: as §1
# [21] = molecular target: Gal(b1-4)GlcNAc(b1-3)Gal(b1-4)GlcNAc(b1-2)Man(a1-3)[Gal(b1-4)GlcNAc(b1-3)Gal(b1-4)GlcNAc(b1-2)Man(a1-6)]Man(b1-4)GlcNAc(b1-4)GlcNAc
# How it was run: as §1
# [22] = molecular target: Gal(b1-4)GlcNAc(b1-3)Gal(b1-4)GlcNAc(b1-3)Gal(b1-4)GlcNAc(b1-2)[Gal(b1-4)GlcNAc(b1-3)Gal(b1-4)GlcNAc(b1-3)Gal(b1-4)GlcNAc(b1-6)]Man(a1-6)[Gal(b1-4)GlcNAc(b1-3)Gal(b1-4)GlcNAc(b1-3)Gal(b1-4)GlcNAc(b1-2)Man(a1-3)]Man(b1-4)GlcNAc(b1-4)[Fuc(a1-6)]GlcNAc
# How it was run: as §1
# [23] = molecular target: Gal(b1-4)GlcNAc(b1-3)Gal(b1-4)GlcNAc(b1-3)Gal(b1-4)GlcNAc(b1-3)Gal(b1-4)GlcNAc(b1-3)Gal(b1-4)GlcNAc(b1-2)Man(a1-3)[Gal(b1-4)GlcNAc(b1-3)Gal(b1-4)GlcNAc(b1-3)Gal(b1-4)GlcNAc(b1-3)Gal(b1-4)GlcNAc(b1-3)Gal(b1-4)GlcNAc(b1-2)Man(a1-6)]Man(b1-4)GlcNAc(b1-4)GlcNAc
# How it was run: as §1
# [24] = molecular target: Gal(b1-4)GlcNAc(b1-3)Gal(b1-4)GlcNAc(b1-3)Gal(b1-4)GlcNAc(b1-3)Gal(b1-4)GlcNAc(b1-3)Gal(b1-4)GlcNAc(b1-2)[Gal(b1-4)GlcNAc(b1-3)Gal(b1-4)GlcNAc(b1-3)Gal(b1-4)GlcNAc(b1-3)Gal(b1-4)GlcNAc(b1-3)Gal(b1-4)GlcNAc(b1-6)]Man(a1-6)[Gal(b1-4)GlcNAc(b1-3)Gal(b1-4)GlcNAc(b1-3)Gal(b1-4)GlcNAc(b1-3)Gal(b1-4)GlcNAc(b1-3)Gal(b1-4)GlcNAc(b1-2)Man(a1-3)]Man(b1-4)GlcNAc(b1-4)[Fuc(a1-6)]GlcNAc
# How it was run: as §1
# [25] = molecular target: Gal3S(b1-4)[Fuc(a1-3)]Glc6S
# How it was run: as §1
# [26] = molecular target: Gal3S(b1-4)[Fuc(a1-3)]GlcNAc6S
# How it was run: as §1
# Gal3S6S(b1-4)GlcNAc = molecular target: Gal3S6S(b1-4)GlcNAc
# How it was run: as §1
# Gal6S(b1-4)Glc6S = molecular target: Gal6S(b1-4)Glc6S
# How it was run: as §1
# Gal6S(b1-4)GlcNAc6S = molecular target: Gal6S(b1-4)GlcNAc6S
# How it was run: as §1
# [27] = molecular target: GalNAc(b1-4)GlcNAc(b1-2)Man(a1-3)[GalNAc(b1-4)GlcNAc(b1-2)Man(a1-6)]Man(b1-4)GlcNAc(b1-4)GlcNAc
# How it was run: as §1
# [28] = molecular target: GlcNAc(a1-4)Gal(b1-4)GlcNAc(b1-3)Gal(b1-4)GlcNAc
# How it was run: as §1
# [29] = molecular target: GlcNAc(b1-3)Gal(b1-4)GlcNAc(b1-2)Man(a1-3)[GlcNAc(b1-3)Gal(b1-4)GlcNAc(b1-2)Man(a1-6)]Man(b1-4)GlcNAc(b1-4)[Fuc(a1-6)]GlcNAc
# How it was run: as §1
# [30] = molecular target: GlcNAc(b1-3)Gal(b1-4)GlcNAc(b1-3)Gal(b1-4)GlcNAc(b1-3)Gal(b1-4)GlcNAc(b1-2)Man(a1-3)[GlcNAc(b1-3)Gal(b1-4)GlcNAc(b1-3)Gal(b1-4)GlcNAc(b1-3)Gal(b1-4)GlcNAc(b1-2)Man(a1-6)]Man(b1-4)GlcNAc(b1-4)[Fuc(a1-6)]GlcNAc
# How it was run: as §1
# GlcNAc(b1-3)Man = molecular target: GlcNAc(b1-3)Man
# How it was run: as §1
# [31] = molecular target: GlcNAc(b1-3)[GlcNAc(b1-4)][GlcNAc(b1-6)]GlcNAc
# How it was run: as §1
# [32] = molecular target: GlcNAc(b1-4)Gal(b1-4)GlcNAc
# How it was run: as §1
# [33] = molecular target: GlcNAc(b1-4)GlcNAc(b1-4)GlcNAc
# How it was run: as §1
# [34] = molecular target: GlcNAc(b1-4)GlcNAc(b1-4)GlcNAc(b1-4)GlcNAc(b1-4)GlcNAc(b1-4)GlcNAc
# How it was run: as §1
# [35] = molecular target: Neu5Ac(a2-3)Gal(b1-3)GlcNAc(b1-2)Man(a1-3)[GlcNAc(b1-4)][Neu5Ac(a2-3)Gal(b1-3)GlcNAc(b1-2)Man(a1-6)]Man(b1-4)GlcNAc(b1-4)GlcNAc
# How it was run: as §1
# [36] = molecular target: Neu5Ac(a2-3)Gal(b1-4)GlcNAc(b1-2)Man(a1-3)[Neu5Ac(a2-6)Gal(b1-4)GlcNAc(b1-2)Man(a1-6)]Man(b1-4)GlcNAc(b1-4)GlcNAc
# How it was run: as §1
# [37] = molecular target: Neu5Ac(a2-3)Gal6S(b1-4)GlcNAc
# How it was run: as §1
# [38] = molecular target: Neu5Ac(a2-3)[GalNAc(b1-4)]Gal(b1-4)GlcNAc
# How it was run: as §1
# Neu5Ac(a2-6)Gal = molecular target: Neu5Ac(a2-6)Gal
# How it was run: as §1
# [39] = molecular target: Neu5Ac(a2-6)Gal(b1-4)GlcNAc(b1-2)Man(a1-3)Man(b1-4)GlcNAc(b1-4)GlcNAc
# How it was run: as §1
# [40] = molecular target: Neu5Ac(a2-6)Gal(b1-4)GlcNAc(b1-2)Man(a1-3)[Neu5Ac(a2-3)Gal(b1-4)GlcNAc(b1-2)Man(a1-6)]Man(b1-4)GlcNAc(b1-4)GlcNAc
# How it was run: as §1
# [41] = molecular target: Neu5Ac(a2-6)Gal(b1-4)GlcNAc(b1-2)Man(a1-3)[Neu5Ac(a2-6)Gal(b1-4)GlcNAc(b1-2)Man(a1-6)]Man(b1-4)GlcNAc(b1-4)[Fuc(a1-6)]GlcNAc
# How it was run: as §1
# [42] = molecular target: Neu5Ac(a2-6)Gal(b1-4)GlcNAc(b1-3)Gal(b1-4)GlcNAc(b1-3)Gal(b1-4)GlcNAc(b1-2)Man(a1-3)[Neu5Ac(a2-6)Gal(b1-4)GlcNAc(b1-3)Gal(b1-4)GlcNAc(b1-3)Gal(b1-4)GlcNAc(b1-2)Man(a1-6)]GalNAc
# How it was run: as §1
binder,measurement,setting,value
B1,glycan array binding signal (z-score),[1],-0.588
same,glycan array binding signal (z-score),[2],2.16
same,glycan array binding signal (z-score),[3],-0.377
same,glycan array binding signal (z-score),[4],-0.431
same,glycan array binding signal (z-score),[5],-0.336
same,glycan array binding signal (z-score),[6],-0.291
same,glycan array binding signal (z-score),[7],0.129
same,glycan array binding signal (z-score),[8],0.092
same,glycan array binding signal (z-score),[9],-0.231
same,glycan array binding signal (z-score),[10],0.142
same,glycan array binding signal (z-score),[11],9.55
same,glycan array binding signal (z-score),Gal(a1-3)GalNAc,-0.387
same,glycan array binding signal (z-score),[12],-0.229
same,glycan array binding signal (z-score),[13],0.774
same,glycan array binding signal (z-score),[14],-0.462
same,glycan array binding signal (z-score),[15],-0.166
same,glycan array binding signal (z-score),[16],2.08
same,glycan array binding signal (z-score),[17],0.004
same,glycan array binding signal (z-score),[18],-0.209
same,glycan array binding signal (z-score),[19],2.03
same,glycan array binding signal (z-score),[20],-0.229
same,glycan array binding signal (z-score),[21],2.63
same,glycan array binding signal (z-score),[22],3.07
same,glycan array binding signal (z-score),[23],2.1
same,glycan array binding signal (z-score),[24],11.2
same,glycan array binding signal (z-score),[25],3.47
same,glycan array binding signal (z-score),[26],0.004
same,glycan array binding signal (z-score),Gal3S6S(b1-4)GlcNAc,-0.251
same,glycan array binding signal (z-score),Gal6S(b1-4)Glc6S,0.254
same,glycan array binding signal (z-score),Gal6S(b1-4)GlcNAc6S,0.049
same,glycan array binding signal (z-score),[27],0.242
same,glycan array binding signal (z-score),[28],-0.295
same,glycan array binding signal (z-score),[29],-0.522
same,glycan array binding signal (z-score),[30],-0.255
same,glycan array binding signal (z-score),GlcNAc(b1-3)Man,-0.185
same,glycan array binding signal (z-score),[31],-0.456
same,glycan array binding signal (z-score),[32],-0.159
same,glycan array binding signal (z-score),[33],-0.15
same,glycan array binding signal (z-score),[34],-0.322
same,glycan array binding signal (z-score),[35],-0.444
same,glycan array binding signal (z-score),[36],-0.245
same,glycan array binding signal (z-score),[37],-0.618
same,glycan array binding signal (z-score),[38],-0.321
same,glycan array binding signal (z-score),Neu5Ac(a2-6)Gal,-0.301
same,glycan array binding signal (z-score),[39],0.007
same,glycan array binding signal (z-score),[40],-0.03
same,glycan array binding signal (z-score),[41],2.94
same,glycan array binding signal (z-score),[42],3.49
